PubChem BioAssay
Records with an inconclusive call do not appear. Calls of active or inactive are those of the source.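 The calls were made as follows, unless noted: active = normalized viability below 100% at a tested concentration; inactive = the rest.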

How the values were obtained:
[1] = growth inhibition of DIPG glioma cells, dose response, cell-based, SU-DIPG-XVII, MIPE5.0, CellTiter-Glo, qHTS (AID 1347060; cut-off not given, nearly all actives have AC50 up to about 26 µM;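 as to AC50: cells exposed to compound for 48 hours before viability readout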); conditions: SU-DIPG-XVII viability, CellTiter-Glo ATP luminescence
[2] = growth inhibition of DIPG glioma cells, dose response, cell-based, SU-DIPG-XIII, MIPE4.0, CellTiter-Glo, qHTS (AID 1347061; cut-off not given, nearly all actives have AC50 up to about 37 µM;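 also: cells exposed to compound for 48 hours before readout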); conditions: SU-DIPG-XIII viability, CellTiter-Glo ATP luminescence
[3] = growth inhibition of DIPG glioma cells, dose response, cell-based, SU-DIPG-XIII, MIPE5.0, CellTiter-Glo, qHTS (AID 1347064; cut-off not given, nearly all actives have AC50 up to about 23 µM;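 as to AC50: cells exposed to compound for 48 hours before the viability read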); conditions: SU-DIPG-XIII viability, CellTiter-Glo ATP luminescence
[4] = viability loss in pontine glioma line – cell-based, SU-DIPG-XXV, MIPE5.0, CellTiter-Glo, qHTS, dose response (AID 1347065; cut-off not given, nearly all actives have AC50 up to about 26 µM;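 also: cells exposed to compound for 48 hours before ATP readout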); conditions: CellTiter-Glo ATP luminescence
[5] = JHH-DIPG-1 glioma cell viability, MIPE5.0 library, CellTiter-Glo luminescence, qHTS (AID 1347067; cut-off not given, nearly all actives have AC50 up to about 26 µM;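 also: cells exposed to compound for 48 hours before readout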); conditions: JHH-DIPG-1 glioma viability, CellTiter-Glo ATP luminescence
[6] = SU-DIPG-XXV glioma cell viability, MIPE5.0 library, qHTS (AID 1347068; cut-off not given, nearly all actives have IC50 up to about 30 µM)
[7] = sensitizers of A549 cells to miR-34 induction, primary screen, imaging, A549 dox-inducible miR-34, nuclei and caspase counts (AID 1347080;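 active = compounds whose cell count with miR-34 switched on is under 0.7 times the count with it off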); conditions: A549 miR-34 inducible, Hoechst nuclei count, 48 h
[8] = modifiers of HSF1 nuclear foci, imaging, Selleck Cancer Library (AID 1347162; in the data active = plate-normalised HSF1 focus index below about 0.46); conditions: human cells, at 10 µM; SSMD: measured here: HSF1 foci SSMD mean; cell count: measured here: cell number; plate-normalised HSF1 focus index: stronger effect = lower value
[9] = survival rescue of mitochondrial mutant cells in low glucose, primary screen, MELAS cybrids, Rieske KO mouse fibroblasts, CellTiter-Glo (AID 1508586;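 active = mean z-score across replicates of 1.96 or higher in either the MELAS or the Rieske mutant cell line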;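 also: z relative to plate mean and SD of compound and empty wells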)
[10] = ovarian cancer cell viability with rucaparib, profiling panel, oncology-focused library, rucaparib conditional (AID 1508598); conditions: patient-derived ovarian cancer cells, CellTiter-Glo viability, 144 h, stronger effect = lower value
[11] = growth inhibition of DIPG glioma cells, dose response, cell-based, SU-DIPG-IV, MIPE4.0, CellTiter-Glo, qHTS (AID 1347063; cut-off not given, nearly all actives have AC50 up to about 30 µM;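 also: compound exposure lasted 48 hours before the viability readout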); conditions: SU-DIPG-IV viability, CellTiter-Glo ATP luminescence
[12] = SU-DIPG-VI glioma cell viability, MIPE4.0 library, CellTiter-Glo luminescence, qHTS (AID 1347066; cut-off not given, nearly all actives have AC50 up to about 30 µM;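 also: cells exposed to compound for 48 hours before readout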); conditions: CellTiter-Glo ATP luminescence
[13] = stronger effect = lower value, cell number ratio, induced over uninduced
[14] = measured here: relative caspase fold change +Dox/-Dox
[15] = measured here: total cells with miR-34 induction, stronger effect = lower value
[16] = measured here: total cells without miR-34 induction
[17] = MELAS cybrid survival, CellTiter-Glo 48 h, stronger effect = higher value
[18] = Rieske KO mouse fibroblast survival, CellTiter-Glo 72 h

CC(C)(C)c1cc(NC(=O)Nc2ccc(-c3cn4c(n3)sc3cc(OCCN5CCOCC5)ccc34)cc2)no1
7630: cell count [8]
0.734: SSMD [8]
inactive: outcome [2] | outcome [6] | fold change [7, 13] 1 | plate-normalised HSF1 focus index [8] 1.05 | viability ([10]; at 0.000305 µM, OCI-C5x cells, with rucaparib 10 µM, 100% = cells with rucaparib alone) 105% | viability ([10]; at 0.000305 µM, OCI-C5x cells, without rucaparib) 104% | viability ([10]; at 0.00122 µM, OCI-C5x cells, with rucaparib 10 µM, 100% = cells with rucaparib alone) 112% | viability ([10]; at 0.00488 µM, OCI-C5x cells, with rucaparib 10 µM, 100% = cells with rucaparib alone) 105% | viability ([10]; at 0.0195 µM, OCI-C5x cells, with rucaparib 10 µM, 100% = cells with rucaparib alone) 107% | viability ([10]; at 0.0195 µM, OCI-C5x cells, without rucaparib) 101% | viability ([10]; at 0.0195 µM, OCI-P5x cells, with rucaparib 20 µM, 100% = cells with rucaparib alone) 103% | viability ([10]; at 0.0781 µM, OCI-C5x cells, with rucaparib 10 µM, 100% = cells with rucaparib alone) 111% | viability ([10]; at 0.0781 µM, OCI-C5x cells, without rucaparib) 112% | viability ([10]; at 0.313 µM, OCI-C5x cells, with rucaparib 10 µM, 100% = cells with rucaparib alone) 115% | viability ([10]; at 0.313 µM, OCI-C5x cells, without rucaparib) 108% | viability ([10]; at 1.25 µM, OCI-C5x cells, with rucaparib 10 µM, 100% = cells with rucaparib alone) 108% | viability ([10]; at 1.25 µM, OCI-C5x cells, without rucaparib) 128% | viability ([10]; at 5 µM, OCI-C5x cells, with rucaparib 10 µM, 100% = cells with rucaparib alone) 100% | viability ([10]; at 5 µM, OCI-C5x cells, without rucaparib) 107%
6520: cell count [7, 15]
6510: cell count [7, 16]
-2.86: z-score [9, 18]
0.781: fold change [7, 14]
active: AC50 [1] 23.5 µM | AC50 [3] 14.8 µM | AC50 [4] 16.6 µM | AC50 [5] 20.9 µM | z-score [9, 17] 4.33 | viability ([10]; at 0.000305 µM, OCI-P5x cells, with rucaparib 20 µM, 100% = cells with rucaparib alone) 87.1% | viability ([10]; at 0.000305 µM, OCI-P5x cells, without rucaparib) 82.2% | viability ([10]; at 0.00122 µM, OCI-C5x cells, without rucaparib) 95% | viability ([10]; at 0.00122 µM, OCI-P5x cells, with rucaparib 20 µM, 100% = cells with rucaparib alone) 93.1% | viability ([10]; at 0.00122 µM, OCI-P5x cells, without rucaparib) 87% | viability ([10]; at 0.00488 µM, OCI-C5x cells, without rucaparib) 88.6% | viability ([10]; at 0.00488 µM, OCI-P5x cells, with rucaparib 20 µM, 100% = cells with rucaparib alone) 91.7% | viability ([10]; at 0.00488 µM, OCI-P5x cells, without rucaparib) 93.5% | viability ([10]; at 0.0195 µM, OCI-P5x cells, without rucaparib) 93.7% | viability ([10]; at 0.0781 µM, OCI-P5x cells, with rucaparib 20 µM, 100% = cells with rucaparib alone) 86.7% | viability ([10]; at 0.0781 µM, OCI-P5x cells, without rucaparib) 90.6% | viability ([10]; at 0.313 µM, OCI-P5x cells, with rucaparib 20 µM, 100% = cells with rucaparib alone) 82.2% | viability ([10]; at 0.313 µM, OCI-P5x cells, without rucaparib) 99% | viability ([10]; at 1.25 µM, OCI-P5x cells, with rucaparib 20 µM, 100% = cells with rucaparib alone) 83.4% | viability ([10]; at 1.25 µM, OCI-P5x cells, without rucaparib) 87.4% | viability ([10]; at 5 µM, OCI-P5x cells, with rucaparib 20 µM, 100% = cells with rucaparib alone) 31.2% | viability ([10]; at 5 µM, OCI-P5x cells, without rucaparib) 70.6%

Cn1c(Nc2ccc(C(F)(F)F)cc2)nc2cc(Oc3ccnc(-c4ncc(C(F)(F)F)[nH]4)c3)ccc21
0.357: z-score [9, 18]
2230: cell count [7, 15]
2330: cell count [7, 16]
active: AC50 [1] 5.25 µM | AC50 [2] 16.6 µM | AC50 [11] 132 nM | AC50 [4] 0.372 µM | AC50 [12] 3.32 µM | AC50 [5] 2.63 µM
0.95: fold change [7, 14]
inactive: fold change [7, 13] 0.96 | z-score [9, 17] 0.723

CN[C@@H](C)C(=O)N[C@H]1CCCC[C@H]2CC[C@@H](C(=O)N[C@@H](c3ccccc3)c3cn(CCCCc4ccc(CCCCn5cc([C@@H](NC(=O)[C@@H]6CC[C@@H]7CCCC[C@H](NC(=O)[C@H](C)NC)C(=O)N76)c6ccccc6)nn5)cc4)nn3)N2C1=O
inactive: outcome [1] | outcome [2] | outcome [3] | outcome [12] | outcome [5]

C[C@@H](NC(=O)c1ncnc(N)c1Cl)c1ncc(C(=O)Nc2cc(C(F)(F)F)c(Cl)cn2)s1
active: AC50 [1] 16.6 µM | AC50 [2] 18.7 µM | AC50 [3] 14.8 µM | AC50 [5] 5.9 µM
inactive: outcome [12] | outcome [6]

O=C(O)Cn1nnc(-c2cc(N3CCC(Oc4cc(F)ccc4Br)CC3)no2)n1
7120: cell count [7, 16]
6300: cell count [7, 15]
0.855: z-score [9, 18]
0.826: fold change [7, 14]
inactive: outcome [1] | outcome [2] | outcome [11] | outcome [3] | outcome [12] | outcome [5] | outcome [6] | fold change [7, 13] 0.885 | z-score [9, 17] -0.382
